Experimental data as given in the supplement of paper PMC12636033.
± gives the standard deviation of the averaged measurements. In all, about 33,000 sequences were measured (“E-score (rank enrichment, -0.5 to 0.5)”: median about -0.0075, highest 2% from about 0.23 on). The sample as a whole holds a higher share of the highest values than the screen did.

test system: WT Max(13-93) synthetic (M65Nle); test: PBM 8-mer E-score (E-score (rank enrichment, -0.5 to 0.5)); higher = stronger preferential binding
Procedure: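 Protein binding microarray (universal PBM chip covering all 10-mers in fixed probe flanks) with chemically synthesized human Max(13-93) bHLH-LZ analogs (not full-length Max) bearing noncanonical residues (hArg, Tha, Aib, Nle at 65) and aromatic Cys staples. Read-out per 8-mer (and its reverse complement): E-score (rank-based enrichment, -0.5 to 0.5) and Z-score of median probe intensity.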

Row | Sequence | PBM 8-mer E-score
1 | AACCGCAT | -0.102 ± 0.13
2 | GTATAAAC | 0.097 ± 0.035
3 | CTTTAAGA | 0.0629 ± 0.086
4 | GTCAAGAA | 0.12 ± 0.082
5 | AAAGTACG | 0.0681 ± 0.065
6 | CTCCAAAG | -0.102 ± 0.047
7 | ATGTGTAC | 0.184 ± 0.011
8 | TACGTAAA | 0.233 ± 0.068
9 | ATTCGGGA | -0.128 ± 0.12
10 | ATACGCAG | -0.0132 ± 0.082
11 | AACATGCA | 0.202 ± 0.039
12 | ATCCTAAC | 0.133 ± 0.071
13 | CTATGTAA | -0.0284 ± 0.05
14 | CGTTACTA | 0.108 ± 0.1
15 | AAAATCAA | 0.0163 ± 0.098
16 | CGCAATAG | -0.129 ± 0.02
17 | ATTGAAAA | 0.254 ± 0.087
18 | AACACGCG | 0.3 ± 0.08
19 | CAGCCGGG | -0.216 ± 0.054
20 | AATCTACG | -0.0669 ± 0.058
21 | AAATACGC | 0.237 ± 0.027
22 | AATGATAC | 0.2224 ± 0.00047

Row | Sequence | PBM 8-mer E-score
23 | CACATTCA | 0.111 ± 0.11
24 | AAGCATCC | 0.0408 ± 0.066
25 | ATTTCGCG | 0.16 ± 0.065
26 | CCGGCGTA | -0.17 ± 0.049
27 | ACCGCGTC | -0.117 ± 0.08
28 | GGAGTTCA | 0.024 ± 0.016
29 | GCGCTCAC | -0.00351 ± 0.038
30 | ATAATATA | 0.262 ± 0.069
31 | CATCATGA | 0.0797 ± 0.1
32 | ATATTAAA | 0.24 ± 0.03
33 | ATATGGTC | 0.164 ± 0.09
34 | GAATACGC | 0.0909 ± 0.01
35 | GACTACAC | 0.0803 ± 0.16
36 | GCCCCGTA | -0.0782 ± 0.17
37 | CCGCACTC | -0.0409 ± 0.033
38 | AGGGCCGA | 0.0332 ± 0.068
39 | AAACATGC | 0.248 ± 0.021
40 | ACAATGAG | 0.137 ± 0.029
41 | CATTATAA | 0.107 ± 0.051
42 | AGACATCT | 0.0328 ± 0.02
43 | ACCCCGCC | 0.279 ± 0.035
44 | AGGCCCAA | -0.118 ± 0.037

Row | Sequence | PBM 8-mer E-score
45 | CTTGCTCC | -0.0612 ± 0.0067
46 | AGGTGATA | -0.0245 ± 0.055
47 | CACTCCAA | -0.103 ± 0.025
48 | GCACGTGC | 0.489 ± 0.0044
49 | CAAGGCTA | -0.0688 ± 0.18
50 | CGAGCTCC | 0.00928 ± 0.0055
51 | ACAAATGT | 0.277 ± 0.073
52 | ACGTGAAA | 0.279 ± 0.041
53 | CCCGGTAA | -0.114 ± 0.034
54 | CCTCGATA | -0.157 ± 0.014
55 | CGTAGAAA | 0.2 ± 0.024
56 | GCGACGAC | -0.0631 ± 0.081
57 | CTGTAATA | 0.0153 ± 0.064
58 | ATATTTTA | 0.271 ± 0.033
59 | CACGAGGA | 0.217 ± 0.02
60 | CCTTTGCG | 0.00668 ± 0.0019
61 | ATGGAGCC | -0.159 ± 0.086
62 | CCCTATTC | 0.0618 ± 0.016
63 | CCCCTCCG | 0.044 ± 0.086
64 | CGCCACGA | -0.137 ± 0.15
65 | AACGTGCT | 0.181 ± 0.038
66 | AGTTATCA | 0.07501 ± 0.00026

Row | Sequence | PBM 8-mer E-score
67 | AACATAAT | 0.252 ± 0.011
68 | AAAGCAAT | 0.0889 ± 0.03
69 | ATAACATA | 0.266 ± 0.023
70 | GAGGATGC | -0.0499 ± 0.029
71 | AGGGTAGA | -0.0604 ± 0.015
72 | AACATGGG | 0.231 ± 0.047
73 | ATGTGCGG | 0.0139 ± 0.1
74 | TATAATCA | 0.257 ± 0.014
75 | ATACTAAA | 0.236 ± 0.0049
76 | TAGGCATA | 0.0815 ± 0.076
77 | GTTAACAA | 0.138 ± 0.024
78 | AATTATGT | 0.178 ± 0.038
79 | GACAACAC | 0.025 ± 0.0086
80 | GCGGCCTA | -0.209 ± 0.12
81 | GAGTGGTA | -0.108 ± 0.011
82 | CATTCTAC | 0.0976 ± 0.045
83 | CGTTCTGC | -0.108 ± 0.038
84 | AAAGACAG | 0.091 ± 0.049
85 | CAAGTATA | 0.0775 ± 0.011
86 | CCGTGACC | -0.23 ± 0.064
